Measured values as given in PubChem BioAssay AID1347430 (National Center for Advancing Translational Sciences (NCATS), 2020).
Hit rate of the full screen: of about 91,000 compounds, about 130 (0.14%) were called active. Inconclusive results (about 3%) are left out. Calls come from the whole dose curve; as a rule, active = well fitted inhibition curve with a large enough effect; inconclusive = small, poorly fitted or top-dose-only effect; inactive = flat fitted curve, though single readings scatter. What follows is part of a selection rich in actives, with near analogues and random picks from the rest. Where a call stands in place of a potency, no number is given.

These molecules were tested on Uracil-DNA glycosylase (assay: Primary qHTS assay for inhibitors of Activation Induced Cytidine Deaminase (AID): UDG Counterscreen signal). Settings: FRET deamination/UDG coupled assay, UDG read, 4 h; series mostly up to 115 µM.
Source text: Assay Provider (PI) Patricia Gearhart Ph.D.
National Institute on Aging
National Institute of Health (NIH), Bethesda, MD
Assay Provider (PI) Rahul Kohli Ph.D.
Perelman School of Medicine
University of Pennsylvania, Philadelphia, PA
Activation-Induced Deaminase (AID) is a cytosine deaminase which converts cytosine into uracil within stretches of ssDNA. The presence of uracil in DNA initiates a cascade of mutagenic DNA repair to introduce point mutations and DNA double strand breaks. Specific targeting of AID to the immunoglobulin heavy chain loci (Igh) promotes mutagenesis in the antibody variable region for somatic hypermutation (SHM) or switch regions leading to class switch recombination (CSR). However, AID also plays a role in accumulating unnecessary mutations across the genome. Mis-targeting of AID results in the initiation of tumor development and leads to greater drug resistance among cancer cells when continually expressed. To identify an AID inhibitor, a small molecule library will be screened in collaboration with NCATS core facility at NIH. To confirm biological function, inhibitors will be examined in an in vitro murine B-cell activation assay and subsequent secondary validation screens. Top molecules will be further screened to identify inhibitory efficacy against a wild type primary splenocytes assay. Using these approaches, we hope to identify a small molecule with great efficacy and low toxicity for use as a molecular probe to further characterize AID's intricacies, or even as a therapeutic.
A FRET based analysis of cytosine deamination, was developed to identify potential inhibitors of AID catalytic activity. This screen has two signal output, Read 1 evaluates the AID inhibition response. The second readout (Read 2) evaluates UDG response and is uses as a counterscreen to exclude false positive inhibitors. Inhibition in AID and inactivity in the UDG signal is the desired outcome for this assay.
SEQUENCE No. (e.g., 1, 2, 3, etc.); […] (e.g., Cells, Incubation, Reagent, etc.); VALUE; DESCRIPTION
1a; Reagent; 3 uL; [4/3x] 1 uM AID/2.67 U/mL UDG
1b; Reagent; 3 uL; 2 U/mL UDG
1c; Reagent; 3 uL; 1 uM AID
2a; Compound; 46 nL; Follow-up plates (0.64 uM - 10 mM)
2b; Control; 46 nL; ATA ([…] - 10 mM)
3; Time; 10 min; incubation at room temperature
5; Time; 4 hr; incubation at room temperature
6; Reagent; 4 uL; [2x] 250 mM NaOH
7; Time; 15 sec; centrifuge at 1000 rpm
8; Time; 30 min; incubation at room temperature
9a; Detection; fluorescence (Read 1: AID); EnVision (PerkinElmer) plate reader, 540 excitation and 590 emission filters
9b; Detection; fluorescence (Read 2: UDG); EnVision (PerkinElmer) plate reader, 560 excitation and 665 emission filters
NOTES (numbers refer to sequence above)
1a; Reagents were dispensed in a medium-binding black solid-bottom Greiner plates (789176F) using a BioRptr liquid dispenser. Dispense 3 uL of [4/3x] 1 uM AID (provided by Kohli lab) and [4/3x] 2 U/mL UDG (NEB M0280L) into columns 1, 2, 5 to 48.
1b; Dispense 3 uL of [4/3x] 2 U/mL UDG into column 3.
1c; Dispense 3 uL of [4/3x] 1 uM AID into column 4.
2a; Compound (7-points [uM] (0.64; 3.2; 16; 80; 400; 2,000; 10,000; 20,000) double pin-transferred (Dip Factor = 2) using the Kalypsys (Wako USA) pintool equipped with a 1536 pinhead for a final concentration range of 7.32 nM - 114 uM.
2b; 10 mM Aurintricarboxylic Acid (Sigma A1895) (ATA, 8-point, n = 2, 1:2.5 dilution in column 2) double pin-transferred (Dip Factor = 2) using the Kalypsys (Wako USA) pintool equipped with a 1536 pinhead for a [final] range of 186 nM - 114 uM.
3; Room temperature incubation.
4; Dispense 1 uL of substrate mixture from the Kohli lab [4x] […] DJC20 and [4x] 250 nM DJC23 into columns 1 to 48 .
5; Room temperature incubation.
6; Dispense 4 uL of substrate mixture [2x] 250 mM NaOH into columns 1 to 48.
7; Centrifugation step to remove bubbles.
8; Room temperature incubation
9a; Fluorescence signal (column label AID) was read using the EnVision plate reader. […]
Note: nearly all actives have a fitted effect of over 65% in size.
Potency is the fitted concentration of half-maximal effect.

Row | Structure (SMILES) | Potency
1 | C=CCn1c(SC(C)C(=O)OC)nc2c1c(=O)[nH]c(=O)n2C (stereo not given) | inactive
2 | Cc1scc(C(=O)NCCC2=CCCCC2)c1C | inactive
3 | C/C(=N/Nc1ccnc2cc(Cl)ccc12)c1cccc(N)c1 | inactive
4 | CNCCC(F)(F)F | inactive
5 | CCN1CCC(CNC(=O)c2cc(C)nc3cc(F)ccc23)CC1 | inactive
6 | CC(C)=CC(=O)Nc1ccccc1SC1CCCC1 | inactive
7 | Cc1ccccc1C(=O)c1cc2ccccc2o1 | inactive
8 | COc1ccc2c(CCNC(=O)CCNc3nc(Cl)nc4nc[nH]c34)c[nH]c2c1 | inactive
9 | O=C(c1ccc2c(c1)N(Cc1ccccc1)C(=O)c1ccccc1S2=O)N1CCC2(CC1)OCCO2 (stereo not given) | inactive
10 | O=C(C1=COCCO1)N1CCN(c2ccccc2)CC1 | inactive
11 | COc1ccc(C(=O)/C(C#N)=C\c2ccccc2OC(F)F)cc1 | inactive
12 | Cn1nc(C(=O)Nc2ccc(C(F)(F)F)cc2)c2ccccc2c1=O | inactive
13 | CCCc1ccc(OC(=O)c2ccc3c(c2)-c2ccccc2C3=O)cc1 | inactive
14 | O=C(Nc1cccc(S(=O)(=O)N2CCCC2)c1)c1n[nH]c2ccccc12 | inactive
15 | N#Cc1ccc(CNc2cc(Cl)ccc2Cl)cc1 | inactive
16 | CNC(=O)C1CCN(Cc2csc(-c3ccc(C(F)(F)F)cc3)n2)CC1 | inactive
17 | CC(C)(C)C(=O)NCCCC(=O)NCc1cccnc1 | inactive
18 | COc1ccc(NS(=O)(=O)c2cc3c4c(c2)CC(=O)N4CCC3)cc1Cl | 89.1 µM (active)
19 | Cc1nc2ccc(C(=O)NCC(=O)NCC(F)(F)F)cc2nc1C | inactive
20 | CCOC(=O)c1cc(-c2ccc(S(=O)(=O)N3CCN(c4cc(Cl)ccc4C)CC3)s2)on1 | inactive

Row | Structure (SMILES) | Potency
21 | CCOC(=O)c1noc2nc(C)nc(Nc3ccc(CC)cc3)c12 | inactive
22 | O=C(NC1C2CC3CC(C2)CC1C3)c1cccc(Br)c1 (stereo not given) | inactive
23 | COc1ccccc1Oc1c(C)oc2cc(OC(=O)c3ccc4c(c3)OCO4)ccc2c1=O | inactive
24 | CC(C)COC(=O)c1nn(Cc2ccccc2)c(=O)c2ccccc12 | inactive
25 | NCCOc1cccc(C(F)(F)F)c1 | inactive
26 | CCc1ccc(N(CC)C(=O)CCn2cnc3onc(-c4ccc(F)cc4)c3c2=O)cc1 | 89.1 µM (active)
27 | COc1ccc(Cl)cc1COc1ccccc1C#N | inactive
28 | COc1ccccc1C(=O)Nc1ccc(O)c(-c2nc3ccccc3o2)c1 | inactive
29 | O=C(O)c1cccnc1SC(F)(F)F | inactive
30 | O=C(CCc1cccs1)NCC1CC1 | inactive
31 | CCCn1nc(C(=O)OCC(N)=O)c2ccccc2c1=O | inactive
32 | O=C1C(O)=C(c2ccccc2)C(c2ccccc2)N1Cc1ccccn1 (stereo not given) | inactive
33 | COCC(C)n1c(COc2ccccc2F)nnc1SCC(C)C (stereo not given) | inactive
34 | CC(C)CNC(=O)CSc1nnc(COc2ccccc2Cl)o1 | inactive
35 | Cc1ccc(-c2cnc3ccccc3n2)c(C)c1 | inactive
36 | O=C(CCC1CCCCC1)Nc1cccc(F)c1 | inactive
37 | Cc1cccc(N(CCC(N)=O)C(=O)c2ccc(C#N)cc2)c1 | inactive
38 | O=C(CCc1ccncc1)Nc1ccccc1 | inactive
39 | CCCCCCCc1ccc(-c2ccc(OC)cc2)nc1 | inactive
40 | O=C(CCC1CCCC1)N1CCN(CC2CC=CCC2)CC1 (stereo not given) | inactive

Row | Structure (SMILES) | Potency
41 | Cc1ccccc1NC(=O)/C(C#N)=C/c1ccc(OC(=O)c2ccccc2)cc1 | inactive
42 | CC1(C)Cc2c(sc(NC(=O)C(N)=O)c2C#N)CO1 | inactive
43 | CC(C)(C)C(=O)NCC(=O)O | inactive
44 | CC(C)c1cccc(C(C)C)c1-n1ccnc1 | inactive
45 | COC(=O)CNC(=O)/C(C)=C/c1ccccc1 | inactive
46 | Ic1nc[nH]c1I | inactive
47 | O=C(COC(=O)Cc1n[nH]c(=O)c2ccccc12)NCC1CCCO1 (stereo not given) | inactive
48 | O=C(NCc1ccc2c(c1)OCO2)c1cccc(N2CCCN(Cc3ccc(F)cc3)C2=O)c1 | inactive
49 | O=[N+]([O-])c1cc(S(=O)(=O)Nc2ccccc2NS(=O)(=O)c2cccs2)ccc1Cl | inactive
50 | COCCn1c(C)cc(C(=O)C(=O)Nc2nnc(COc3cc(C)ccc3C)s2)c1C | inactive
51 | CC(C)(C)C(=O)Nc1ccc(-c2csc(N)n2)cc1 | inactive
52 | CCOc1ccc(-c2csc(-c3ccc(Cl)cc3)n2)cc1 | inactive
53 | COCCNC(=S)NNC(=O)Cc1ccc(OC)c(OC)c1 | inactive
54 | CSc1ccc(Cl)c(C(=O)Nc2ccc(F)c(F)c2)c1 | inactive
55 | Cc1cc(C)c2c(c1)/C(=N/Nc1nc3ccccc3[nH]1)CCC2 | inactive
56 | CCN(CC)S(=O)(=O)c1ccc([N+](=O)[O-])cc1 | inactive
57 | COc1ccc(NC(=O)COc2ccc(F)cc2)c2cccnc12 | inactive
58 | COc1ccc(COC(=O)C2CCN(S(=O)(=O)c3c(Cl)cccc3Cl)CC2)cc1F | inactive
59 | CCc1ccccc1N(C)C(=O)C1CCCN(c2ncnc3onc(-c4ccc(F)cc4)c23)C1 (stereo not given) | inactive
60 | O=C(CSc1ncnc2ccccc12)Nc1ccc(Cl)c(C(F)(F)F)c1 | inactive
